SMILES strings stand for the structures. Where “and” joins values, the source holds several entries; their conditions need not be identical. Equal entries are not always repeated. More than one record can exist for a structure, and the calls need not agree. Calls of active or inactive are those of the source. How the source made its calls: active means hit-call score of the fitted dose curve at least 0.9, where 1 is the maximum; inactive means score below 0.9.

This assay is described as follows: CCTE_Shafer_MEA_dev_per_network_spike_spike_percent: CCTE's Neural Network Formation Assay for Percent of Spikes in a Network Spike, Shafer Lab (AID 2284054). The procedure, abridged:
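Rat primary cortical neurons were grown on 48-well MEA plates (16 electrodes/well), exposed from plating day 0 through day 12, with treatment renewed on DIV 5 and 9. Percent of spikes within 0.05 s network-spike peaks was measured, summarised as AUC across days 5, 7, 9, 12.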
On to `CSC(=O)c1cccc2nnsc12`, for which the compound was called inactive.

`Oc1ccc(C(c2ccc(O)cc2)C(Cl)(Cl)Cl)cc1`: the compound was classed as inactive.

Take `S=C(S)NCCNC(=S)S.[Mn+2].[S-]C([S-])=NCCN=C([S-])[S-].[Zn+2]`: the compound was called inactive.

With `S=C([S-])NCCNC(=S)[S-].[Mn+2]`, the compound was called inactive.

Take `CCCN(CCC)C(=O)SCC`: the compound was classed as inactive.

For `CC1(C)C(C=C(Cl)Cl)C1C(=O)OCc1cccc(Oc2ccccc2)c1` (stereo unspecified), the AC50 (usually the concentration at which the activity in the assay is half-maximal) is 22.2 µM (active) and 5.34 µM (active).

Take `CCCCC(CC)CN1C(=O)C2C3C=CC(C3)C2C1=O` (stereo unspecified): the compound was called inactive.

As to `O=C(O)c1ccccc1`, the outcome was inactive.

Take `COCCO`: the call was inactive.

With `Cc1nn(C)c(Oc2ccccc2)c1C=NOCc1ccc(C(=O)OC(C)(C)C)cc1`, the concentration at half-maximal activity (AC50) is 2.38 nM (active).

As to `C#CCOC(=O)[C@@H](C)Oc1ccc(Oc2ncc(Cl)cc2F)cc1`, the outcome was inactive.

Consider `CCN(CC)C(=O)c1cccc(C)c1`, for which the call was inactive.

As for `CCCCOCCOCCOCc1cc2c(cc1CCC)OCO2`, the outcome was inactive.

As to `OB(O)O`, the outcome was inactive.

Take `CC(C)(c1ccc(O)cc1)c1ccc(O)cc1`: the AC50 is 6650 nM (active) and the result was inactive.

Values taken from PubChem BioAssay (EPA / NIEHS).
